Several values for one entry are separate records, joined by “and”; a condition that tells them apart may be missing. Equal entries are not always repeated. Screen size: about 5,500 compounds; about 2,000 (36%) were called active. About 18% were inconclusive and are not listed. Rule as the data show it: active = normalized growth mostly below about 0.91 (no sharp cut-off); inconclusive = no clear call, values can overlap the other calls; inactive = mostly above about 0.92. This is one part of the list. The source holds several records for some structures; these can differ, active in one and inactive in another.
Assay: chemical genetic growth profiling, strain panel (AID 1159580);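 also: tested at 20 µM; growth read once vehicle control cultures reached saturation at 30 °C; 1 = growth at the plate median or of vehicle wells; lower values mean less growth of the strain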
Settings: S. cerevisiae deletion strains, growth OD

Measured: normalized growth

CC(C)COCC(CN(Cc1ccccc1)c1ccccc1)N1CCCC1 (stereo not given)
0.771 (active) and 0.959 (inactive): locus YHR030C, strain SLT2, stronger effect = lower value
0.786 (active) and 0.987 (inactive): locus YGR078C, strain PAC10, stronger effect = lower value
0.587 (active) and 0.983 (inactive): locus YJL095W, strain BCK1, stronger effect = lower value
active: locus YAL013W, strain DEP1, stronger effect = lower value 0.871 | locus YBR021W, strain FUR4, stronger effect = lower value 0.594 | locus YDL074C, strain BRE1, stronger effect = lower value 0.694 | locus YDR162C, strain NBP2, stronger effect = lower value 0.802 | locus YDR388W, stronger effect = lower value 0.814 | locus YDR502C, strain sam2, stronger effect = lower value 0.914 | locus YGL086W, strain mad1, stronger effect = lower value 0.903 | locus YGL248W, strain PDE1, stronger effect = lower value 0.849 | locus YGR135W, strain pre9, stronger effect = lower value 0.849 | locus YGR229C, strain SMI1, stronger effect = lower value 0.434 | locus YGR252W, strain gcn5, stronger effect = lower value 0.734 | locus YIL066C, strain RNR3, stronger effect = lower value 0.809 | locus YJL187C, strain SWE1 (second series), stronger effect = lower value 0.801
inactive: locus YAL021C, strain ccr4, stronger effect = lower value 0.962 | locus YAL026C, strain drs2, stronger effect = lower value 1.01 | locus YAL030W, strain snc1, stronger effect = lower value 1.03 | locus YAL040C, strain CLN3, stronger effect = lower value 1.09 | locus YBL061C, strain skt5, stronger effect = lower value 1.04 | locus YBR009C, strain hhf1, stronger effect = lower value 1 | locus YBR023C, strain chs3, stronger effect = lower value 1.02 | locus YBR171W, strain sec66, stronger effect = lower value 1.06 | locus YBR229C, strain ROT2, stronger effect = lower value 0.953 | locus YBR231C, strain swc5, stronger effect = lower value 1.01 | locus YBR279W, strain paf1, stronger effect = lower value 1.04 | locus YCL011C, strain gbp2, stronger effect = lower value 1.02 | locus YCL016C, strain dcc1, stronger effect = lower value 1.02 | locus YCL029C, strain bik1, stronger effect = lower value 0.978 | locus YCL061C, strain MRC1 (second series), stronger effect = lower value 1.01 | locus YCL061C, strain MRC1, stronger effect = lower value 1.02 | locus YCL069W, strain vba3, stronger effect = lower value 1.05 | locus YCR088W, strain abp1, stronger effect = lower value 1.04 | locus YDL005C, strain med2, stronger effect = lower value 1.05 | locus YDL035C, strain GPR1, stronger effect = lower value 0.864 | locus YDL040C, strain nat1, stronger effect = lower value 1.02 | locus YDL101C, strain DUN1, stronger effect = lower value 0.926 | locus YDL134C, strain PPH21, stronger effect = lower value 0.9 | locus YDL185W, strain tfp1, stronger effect = lower value 0.978 | locus YDL192W, strain arf1, stronger effect = lower value 0.977 | locus YDR001C, strain nth1, stronger effect = lower value 1.03 | locus YDR069C, strain doa4, stronger effect = lower value 1.02 | locus YDR101C, strain arx1, stronger effect = lower value 0.929 | locus YDR137W, strain rgp1, stronger effect = lower value 1.1 | locus YDR150W, strain NUM1, stronger effect = lower value 0.965 | locus YDR159W, strain sac3, stronger effect = lower value 1.03 | locus YDR195W, strain ref2 1.07 | locus YDR297W, strain sur2, stronger effect = lower value 1.02 | locus YDR318W, strain mcm21, stronger effect = lower value 0.947 | locus YDR334W, strain swr1, stronger effect = lower value 1.03 | locus YDR335W, strain msn5, stronger effect = lower value 1.06 | locus YDR392W, strain spt3, stronger effect = lower value 0.934 | locus YEL003W, strain gim4, stronger effect = lower value 1.04 | locus YEL037C, strain rad23, stronger effect = lower value 1.03 | locus YEL061C, strain CIN8 (second series), stronger effect = lower value 1.03 | locus YEL061C, strain CIN8, stronger effect = lower value 0.973 | locus YER002W, strain NOP16, stronger effect = lower value 1.02 | locus YER015W, strain faa2, stronger effect = lower value 1.01 | locus YER016W, strain bim1, stronger effect = lower value 1.02 | locus YER110C, stronger effect = lower value 0.96 | locus YER111C, strain swi4, stronger effect = lower value 1.06 | locus YER155C, strain BEM2 (second series), stronger effect = lower value 0.884 | locus YER155C, strain BEM2, stronger effect = lower value 1.02 | locus YER167W, strain BCK2, stronger effect = lower value 0.958 | locus YFR010W, strain ubp6, stronger effect = lower value 0.998 | locus YGL078C, strain dbp3, stronger effect = lower value 0.978 | locus YGL167C, strain pmr1, stronger effect = lower value 1.04 | locus YGL173C, strain kem1, stronger effect = lower value 1.01 | locus YGL227W, strain vid30, stronger effect = lower value 1.03 | locus YGL240W, strain doc1, stronger effect = lower value 0.99 | locus YGL253W, strain hxk2, stronger effect = lower value 1.05 | locus YHR013C, strain ard1, stronger effect = lower value 1.03 | locus YHR027C, strain rpn1, stronger effect = lower value 1 | locus YHR079C, strain IRE1 (second series), stronger effect = lower value 0.972 | locus YHR079C, strain IRE1, stronger effect = lower value 0.998 | locus YHR094C, strain hxt1, stronger effect = lower value 0.987 | locus YHR129C, strain ARP1, stronger effect = lower value 0.949 | locus YHR142W, strain chs7, stronger effect = lower value 1.04 | locus YHR200W, strain rpn10, stronger effect = lower value 0.975 | locus YIL073C, strain SPO22, stronger effect = lower value 1.3 | locus YIL125W, strain kgd1, stronger effect = lower value 0.991 | locus YIR030C, strain dcg1, stronger effect = lower value 0.98 | locus YJL092W, strain hpr5, stronger effect = lower value 1.01 | locus YJL095W, strain BCK1 (second series), stronger effect = lower value 1 | locus YJL115W, strain asf1, stronger effect = lower value 1.04 | locus YJL129C, strain trk1, stronger effect = lower value 1.06 | locus YJL134W, strain LCB3, stronger effect = lower value 0.988 | locus YJL154C, strain vps35, stronger effect = lower value 1.04 | locus YJL164C, strain tpk1, stronger effect = lower value 1.01 | locus YJL166W, strain qcr8, stronger effect = lower value 1.01 | locus YJL168C, strain set2, stronger effect = lower value 0.989 | locus YJL187C, strain SWE1, stronger effect = lower value 1.03 | locus YJR043C, strain POL32, stronger effect = lower value 0.996 | locus YJR066W, strain TOR1, stronger effect = lower value 0.948
